Nine molecules from PubChem BioAssay (NCI) can be followed below.

Holding throughout (assay): NCI-60 one-dose screen, 48 h (100 = growth as untreated, 0 = no growth, -100 = all killed)
What all share (conditions): 10 µM unless noted

Assay [1] deals with HCT-15 colon.
Assay [2] concerns HT29 colon.
Assay [3] concerns SNB-75 CNS.
The subject of assay [4] is SNB-19 CNS.
Assay [5] relates to U251 CNS.
For assay [6], the system named is PC-3 prostate.
Assay [7] concerns SK-MEL-5 melanoma.
Assay [8] has as its system UACC-62 melanoma.
The test system of assay [9] is LOX IMVI melanoma.
In assay [10] the test system is SK-MEL-28 melanoma.
Assay [11] deals with SK-MEL-2 melanoma.
The test system of assay [12] is SN12C renal.
In assay [13] the test system is UO-31 renal.
In assay [14] the test system is TK-10 renal.
The subject of assay [15] is ACHN renal.
The test system of assay [16] is CCRF-CEM leukemia.
Assay [17] deals with MOLT-4 leukemia.
Assay [18] relates to CAKI-1 renal.
In assay [19] the test system is A498 renal.

About 83,000 compounds went through this panel and 20% of them were active in at least one assay; those are over-represented in the sample as a whole.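 The endpoint reported here, percent growth, reads 100 for growth as untreated, 0 for no net growth and -100 for all cells dead.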 Unmarked numbers belong to inactive results. Activity calls are given as the source filed them. How the source made its calls: active means growth percent below 10; inactive means the rest.

`CC(C)C[C@H](NC(=O)[C@H](Cc1ccccc1)n1ccc(N2CCCCC2)cc1=O)B(O)O`: the growth in assay [1] is 28.3%; in assay [2] it was 0.204% (active); in assay [3], 4.25% (active); in [4], 29.2%; in assay [5] it was 18.1%; in assay [6] it was 27.7%. Further, the growth is -25.2% (active) in assay [7]; -12.5% (active) in assay [8]; -72.1% (active) in assay [9]; 28.6% in assay [10]; 2.84% (active) in assay [11]; 26.7% in assay [12]. Besides, the growth in [13] is -37.2% (active); in assay [14], 16.9%; in assay [15] it was 16.1%; in assay [16] it was 1.97% (active); in assay [17], -2.84% (active).

With `COc1ccc(C(=O)c2cc(OC)c(OC)c(OC)c2)cc1/C=C/C(=O)c1ccc(O)cc1`, the growth in [1] was -29.5% (active); in assay [2], 26.2%; in assay [3], 28.7%; in assay [4], 34.8%; in assay [5] it was 0.446% (active); in assay [6], 54.1%. In addition, the growth in assay [7] was 11.3%; in assay [8], 20.1%; in [9] it was 0.734% (active); in assay [10] it was 22.5%; in assay [11], 14.8%; in assay [12], 17.7%. The growth was 36.4% in assay [13]; 75.1% in assay [14]; -62.8% (active) in assay [15]; 24.8% in assay [18]; 10.7% in assay [16]; 15.5% in assay [17].

As to `O=C(NNC(=S)Nc1ccccc1)c1ccccn1`, the growth in assay [1] is 22.8%; in assay [2], 57.2%; in [3], 67.5%; in assay [4], 52.2%; in assay [5], 20.4%; in [6], 34.4%. Moreover, the growth in assay [7] is 13.8%; in assay [8] it was 5% (active); in assay [9], 25.9%; in assay [10], 46%; in [11], 85.6%; in assay [12], 43.7%. Also, the growth in assay [13] was 19.8%; in assay [14], 50.2%; in assay [15], 16.4%; in assay [18] it was 5.93% (active); in assay [17], 13.8%.

Take `O=C(CNc1c(Cl)cccc1Cl)Nc1ccc(-c2nc3ccccc3s2)cc1`: the growth in assay [1] is 2.42% (active); in [2], 69.8%; in assay [3], 59.2%; in assay [4] it was 73.9%; in assay [5], 27.7%; in assay [6], 85.9%. Also, the growth is 21.2% in [7]; 35.1% in [8]; -49.3% (active) in [9]; 104% in assay [10]; 84.8% in [11]; 48% in assay [12]. For the same molecule, the growth in assay [13] was 73.7%; in [14], 106%; in assay [15] it was 42.3%; in assay [18] it was 28.8%; in [17], 5.63% (active).

Regarding `NC(=O)NC(=O)/C=C/C(=O)OCCCl`, the growth in assay [1] is 77.5%; in assay [2] it was 90%; in [3], 80.3%; in assay [4], 101%; in assay [5], 101%; in [6] it was 92.1%. For the same molecule, the growth in assay [7] was 106%; in [8], 104%; in assay [9], 98.6%; in assay [10] it was 100%; in [11], 113%; in assay [12], 104%. For the same molecule, the growth is 89.2% in assay [13]; 72.1% in [14]; 79.9% in [15]; 99.6% in assay [18]; 96.9% in assay [17].

As to `COc1cc(C(=O)/C=C/c2cc(C(=O)c3cc(OC)c(OC)c(OC)c3)ccc2OC)ccc1N`, the growth in assay [1] is -10.2% (active); in assay [2], -58.3% (active); in assay [3], 29.5%; in [4], -7.07% (active); in assay [5], -79.9% (active); in assay [6] it was -20.6% (active). For the same molecule, the growth in [7] was -83.3% (active); in [8], -79.8% (active); in [9], -78.8% (active); in assay [10], -53.4% (active); in [11], -38.6% (active); in [12], 18.8%. The growth in assay [13] is -86.7% (active); in assay [14], 13.1%; in assay [15], -88.5% (active); in assay [19] it was -6.91% (active); in assay [16], -10.7% (active); in assay [17], 4.31% (active).

`O=C(/C=C/CN1CCOCC1)Nc1cc2c(Nc3ccc(F)c(Cl)c3F)ncnc2cc1OCCOC(F)F`: the growth in [1] was 38.1%; in assay [2], 43.3%; in assay [3], 21.5%; in [4] it was 70%; in assay [5], 81.2%; in [6] it was 46.1%. The growth was 50.4% in assay [7]; 65.7% in assay [8]; 15.3% in assay [9]; 77.5% in assay [10]; 85.6% in assay [11]; 34.4% in assay [12]. The growth in [13] was 22.9%; in [14], 33.9%; in assay [15], 14.2%; in assay [18] it was 15.9%; in assay [17] it was 69.5%.

With `COc1cc(CNC(=O)CSc2nc3ccccc3c(=O)n2Cc2cc(OC)c(OC)c(OC)c2)cc(OC)c1OC`, the growth is 97.4% in assay [1]; 108% in assay [2]; 89.2% in [3]; 92.5% in assay [4]; 98% in assay [5]; 97.4% in assay [6]. The growth was 93.7% in assay [7]; 86.8% in assay [8]; 99.9% in assay [9]; 102% in [10]; 95.9% in [11]; 96.6% in assay [12]. The growth in assay [13] was 72.5%; in assay [14], 99.7%; in [15], 98.1%; in assay [18], 98.5%; in [16] it was 96.2%; in [17] it was 92.7%.

As to `COc1ccc(NC(=O)CSc2nc3ccc(Cl)cc3c(=O)n2-c2ccccc2C(F)(F)F)c(OC)c1OC`, the growth in [1] was 97.8%; in [2], 97.3%; in assay [3] it was -17.3% (active); in assay [4] it was 68.1%; in assay [5] it was 58%; in assay [6] it was 75.1%. Also, the growth in [7] is 89.7%; in [8] it was 68.7%; in assay [9], 88%; in assay [10], 92.1%; in [11] it was 53.3%; in assay [12] it was 80.1%. Besides, the growth in assay [13] is 77.6%; in assay [15] it was 61.2%; in assay [18], 78.4%; in assay [19], 78.3%; in assay [16], 33.7%; in assay [17] it was 106%.
